In all, about 53,000 sequences went through this assay and about 3,700 (7%) were called active.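 How the source made its calls: active means gene knockdowns whose robust z-score for IL-1 alpha signal is at least 2 or at most -2, so actives lie on both sides; inactive means the rest.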 This excerpt belongs to a sample that is enriched for actives.

From PubChem BioAssay AID1508600 (Functional Genomics Laboratory (NCATS/FGL), 2020) come the findings set out here.

The nature of the assay: Components of the Cytosolic LPS Sensing Pathway: Gene Identification via Genome-wide siRNA Screen.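 Further: robust z of the log signal after scaling to non-targeting control siRNA wells of the plate.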 The note with it: RAW264.7 macrophages, IL-1a HTRF, actives lie on both sides, screened at 100 nM (by protocol), cells primed 5 h with Pam3CSK4 first. In short, it runs like this: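 Three distinct siRNAs per gene were tested singly at 100 nM in RAW264.7 macrophages. Following Pam3CSK4 priming and 24 hour LipidA transfection, IL-1a secretion was read by HTRF.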
In general terms: TR-FRET usually uses a lanthanide donor and a delayed reading to cut background.
As to GGGAACCGCUUAUAUGUCCTT against Tbx21, the z-score was -0.195 (inactive).

With GGCGGAUUGAAUAAGAAGGTT against Pfn2, the z-score was -0.517 (inactive).

Regarding CGCAUCUGUUUCUUUUCCCTT against 1700029P11Rik, the z-score was -2.22 (active).

On to GGCAAUCAUGUGGACUUCATT against C230071H18Rik, for which the z-score is 0.714 (inactive).

As to GGUGUCUUUGCUCUUAAUUTT against Sike1, the z-score was 0.277 (inactive).

Regarding CCAGAUGUUGGAUAAAACGTT against Fbxw10, the z-score is -0.333 (inactive).

With GGAAGCCUACCUUUAUAUUTT against Slc2a3, the z-score is 0.458 (inactive).

As for GGAACAGAGAUAUGAAACATT against Olfr738, the z-score was -2.4 (active).

As to CCAUUGACUUACUUCUAAGTT against Gimap6, the z-score is 0.58 (inactive).

Turning to GGUAGACCUUUUGUCACGGTT against Cers2, the z-score was -0.0497 (inactive).

Consider CCUUUGCCUAUGUUUACCATT against Ropn1l, for which the z-score is 0.851 (inactive).

In the case of CCGUUCCAUCAUUAAGACCTT against Tssk2, the z-score was 0.359 (inactive).

GCACAGGACUGAUGCUAAGTT against Wdr91: the z-score is 2.92 (active).

On to GCCAUUCUAACUCUGCCUCTT against Olfr639, for which the z-score is 0.232 (inactive).

Take GGACUUGAUCCCAAAGCUGTT against Mrpl17: the z-score was -1.21 (inactive).

For the sequence GGUUCUGGAAGAAGAAAAGTT against Irgq, the z-score was 1.31 (inactive).

On to GGAAUUCAUCUUACAUUCCTT against Acox3, for which the z-score was 2.42 (active).

Regarding CCAUUCCAGUUAUGUCAAUTT against Pus3, the z-score is -1.06 (inactive).

Take CCUGGCAGACGUGGAACAATT against Ppp1r13l: the z-score was -0.102 (inactive).

For GCUUGUCAAGUUUGUGAGCTT against Sec14l4, the z-score is -0.0652 (inactive).

On to CAGGGCAAGGUGAUAUCUGTT against Olfr1411, for which the z-score was -0.428 (inactive).

Consider CGAGCUCAGGCCUAUUAAATT against Cdh12, for which the z-score was 3.39 (active).

GGUCAUUCAGUGGUGCACCTT against Skp1: the z-score is -0.00227 (inactive).

As for GCUAAUAGCCUGCCUAAGGTT against Plekhj1, the z-score was 1.35 (inactive).

For GGCAAUAACUGCUUUAUCUTT against Olfr509, the z-score was -0.68 (inactive).

GGAAACAGUAGAAGAUGAGTT against Fam220a: the z-score was 0.151 (inactive).

Take ACAUUUAUCACGACCCUUCTT against Olfr777: the z-score was 1.3 (inactive).

With CCUUAUAGCAUAAGCUUUATT against Olfr768, the z-score is 2.04 (active).

On to GGUGUCCAGUCAAUAAGAGTT against Msx3, for which the z-score is -0.0298 (inactive).

Take GGGAGAUCUUGACAAAUUCTT against Aplp1: the z-score was 2.32 (active).

Regarding GGAUGUGUGUGUCUCCUCATT against Prr9, the z-score is -0.256 (inactive).

As for GCUUUUGCCCGAUGGAUUUTT against Plpp3, the z-score is 0.136 (inactive).

For GCGGAUUUACACCUUAUCUTT against Bpi, the z-score is -1.15 (inactive).

For the sequence GGAGAACAAAGAUUUCGUGTT against Lhfpl4, the z-score is -0.897 (inactive).

Turning to GGCCAAAGUCCACACAAGUTT against Naaa, the z-score is 2.12 (active).

Regarding GCUUUCGGUGGAUUCCUUATT against Rars2, the z-score is -0.714 (inactive).

Regarding GAGCAUCCGCUACUUGGUATT against Nmnat1, the z-score is 0.0484 (inactive).

Consider GGAAGAUCAUAAUGGACAGTT against Pcsk9, for which the z-score was 6.01 (active).

Turning to GGAUGUGUUAUCGGUGCUCTT against Mup21, the z-score is -0.303 (inactive).

Take GCAUGUUUAGAACUAGCUCTT against Zfp87: the z-score is 0.76 (inactive).

GGAAAAAAUGGAAAACUGGTT against Polr1b: the z-score was -0.965 (inactive).

Turning to GGAAGCUGUCCAAAAUGAGTT against Hnf4a, the z-score is 2.55 (active).

Take GCAAGCUACAUGCAUACAUTT against Zfp945: the z-score was 3.59 (active).

Consider GGAAAGAUUUAUUUUGACGTT against Vnn3, for which the z-score is 0.286 (inactive).

With GGAUCAACGGAUUUUAGAATT against Gcfc2, the z-score was 1.21 (inactive).

For UGUCAGUGCAGAAUAGCACTT against Olfr658, the z-score was -1.17 (inactive).

With GGAUUUCCUUGGUUCUUUUTT against Mylip, the z-score is 0.145 (inactive).

GGAAAAAGAUGUCCUAUCUTT against Rufy2: the z-score was -1.08 (inactive).

In the case of GGCAAAGCACCUUUAUCUGTT against G430095P16Rik, the z-score was -0.664 (inactive).

As for CCAACUCUAAUAAUAACAGTT against Slc22a26, the z-score is 3.31 (active).

For GGAGUUGACCACACUGCUUTT against Smtn, the z-score was -1.09 (inactive).

With AUGAAAACCAUUCCCAAUUTT against Olfr435, the z-score is 5.22 (active).

Turning to GGCCUUGGCAAUUAUUUGUTT against Syap1, the z-score is -0.0759 (inactive).

As to GGCAUCUUCAUCAAGGAUUTT against Sf3a1, the z-score was -1.1 (inactive).

Consider CCCAUGUACCACUUUGUCATT against Olfr430, for which the z-score was -2.05 (active).

For CGCAUAGAGCCUGUCCUCATT against Spink1, the z-score is -1.57 (inactive).

GAAUUGUCUUACUUGGAAATT against Gimap4: the z-score was 2.05 (active).

Regarding CGCCUACUGCUUCAGGAUATT against Cgrrf1, the z-score was 1.27 (inactive).

For GGGUUUGCACUAGUUUAUUTT against Rap1a, the z-score is 0.632 (inactive).

With GAACUUUGCCAUUGAUUUGTT against Ndufs6, the z-score was 1.63 (inactive).

With GGAUUUUGUUCUUACAGUUTT against Nfia, the z-score is 2.8 (active).

Turning to GGACCUGGACCUUUUAGAGTT against Vegfb, the z-score is 1.34 (inactive).

On to GGCGAAUGGAAGAUAAUGCTT against Stxbp3, for which the z-score is -0.233 (inactive).

Consider GCUUCUAGUCAACAUCCAGTT against Klf15, for which the z-score is 2.07 (active).

Regarding GGCUUGACUGCUAUUUUAGTT against Csn1s1, the z-score is 0.711 (inactive).

On to GCUCUCAUACACGGUGGAATT against Ros1, for which the z-score was -0.272 (inactive).

As for GCCUGAAGAGAGUCUUAUCTT against Bnip5, the z-score was 1.09 (inactive).

Turning to GCGAUGUCAAUCAAUUCUGTT against Gpr37l1, the z-score is 0.513 (inactive).

On to GGGCAUUUUAACCAAAUGATT against Marchf11, for which the z-score was 0.544 (inactive).

For GGAGAAGGUUCACUCUGAUTT against Traf1, the z-score was -0.666 (inactive).
